DRD3 antagonist: blocks the human D3 dopamine receptor; P35462; D3R cells, DiscoveRx beta-arrestin luminescence, antagonist mode; hits give low values; max response, negative = inhibition, %; 360,000 compounds, 2.5% hits; AID 652054; in the data active = max response below about -50%; inconclusive = no clear call, values can overlap the other calls; also: % is scaled to controls: 0 for no effect and ±100 for the full control effect
Target sequence (P35462 whole entry, looked up): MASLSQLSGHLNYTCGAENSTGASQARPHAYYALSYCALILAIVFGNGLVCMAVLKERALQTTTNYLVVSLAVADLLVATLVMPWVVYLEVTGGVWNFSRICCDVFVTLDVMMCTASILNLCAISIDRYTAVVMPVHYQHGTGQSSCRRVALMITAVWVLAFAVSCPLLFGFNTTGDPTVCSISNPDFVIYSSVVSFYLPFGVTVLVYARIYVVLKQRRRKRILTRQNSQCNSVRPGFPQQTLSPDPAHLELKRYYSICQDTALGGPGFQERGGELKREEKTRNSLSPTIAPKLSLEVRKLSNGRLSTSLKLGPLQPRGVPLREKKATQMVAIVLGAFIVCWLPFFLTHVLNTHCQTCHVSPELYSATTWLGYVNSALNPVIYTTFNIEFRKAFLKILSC
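Cells plated overnight at 1500 cells/well, then exposed to library compounds with dopamine controls for 90 minutes at 37 degrees C. DiscoveRx reagent added for 30–60 minutes at room temperature; luminescence read, quantitative HTS format.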
D1 potentiator: potentiators of human D1 dopamine receptor. 360,000 compounds, 0.036% hits. P21728. HEK293 TREx D1 cells, calcium flux, dopamine EC20 potentiation. potentiation, % at 10 µM. AID 504651; in the data active = potentiation above about 30%; also: 0% is about no effect
D1 antagonist: blocks dopamine activation of the human D1 receptor; HEK293 TREx D1 cells, calcium flux, dopamine EC80; hits give low values; 360,000 compounds, 3.2% hits; activity change, negative = inhibition, % at 10 µM; P21728; in the data active = activity change below about -30%; also: % is scaled to controls: 0 for no effect and ±100 for the full control effect
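Tetracycline-induced HEK293 T-REx cells with force-coupled D1 receptor were loaded with a no-wash calcium dye. Compound was added after a 10 s baseline and read kinetically for 180 s; EC80 dopamine was then added and calcium flux followed another 180 s.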
D1 ag: activates the human D1 dopamine receptor. HEK293 T-REx D1 cells, calcium flux, agonist mode. activation, % at 2 µM. P21728. 360,000 compounds, 1% hits; in the data active = activation above about 30%; also: 0% is about no effect
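Agonism was scored from calcium flux recorded over 180 s (1 read/s) after pintool compound addition, following a 10-cycle baseline. Cells were inducible force-coupled HEK293 TREx D1, plated overnight at 30 C and loaded with no-wash calcium dye.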
D3 ag: agonists of human D3 dopamine receptor | 410,000 compounds, 0.58% hits | D3R DiscoveRx beta-arrestin cells, luminescence, 90 min | AID 652048 | max activation, %; in the data active = max activation above about 30%; also: 0% is about no effect
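Agonist mode: compounds and dopamine controls were applied to plated cells for 90 min at 37 degrees C after an overnight attachment at 1500 cells/well. Luminescent read-out followed 30 - 60 minutes at room temperature with DiscoveRx detection reagent.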
BCR signal inh: inhibitors of chronic active B-cell receptor signaling. Potency, µM (doses to about 46.1 µM), for the others: top-dose activity change, negative = inhibition, hits mostly inhibitors. 340,000 compounds, 0.05% hits. AID 493014. ABC-DLBCL IkBa-CBG/CBR reporter, luminescence ratio, 4 h; active = well fitted inhibition curve with a large enough effect in the signal ratio, with a control signal flat, not every such curve was filed as active; inconclusive = small, poorly fitted or top-dose-only effect, or effect the other way, or a change in a side signal; the % refers to the signal ratio;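 also: potency is read from the fitted curve at half-maximal effect; plate controls were basal doxycycline-induced cells for no effect and cells given 10 µM MG132 for full effect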
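Doxycycline induced both beetle luciferases in TMD8 lymphoma cells; IKK-driven degradation limits the IkappaBalpha-fused green signal, while red luminescence normalises for cell number and nonspecific effects. Compounds tested up to 46 uM, 4 hrs.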
Starred values were filed as active, the others as inactive; ? = inconclusive; . = no result shown. Most compounds without a hit are left out; they make up all but 6% or so of the library.

SMILES	DRD3 antagonist	D1 potentiator	D1 antagonist	D1 ag	D3 ag	BCR signal inh
CSc1ccc(OC2(C)CCN(Cc3ccc(-c4ccccn4)cc3)C2)cc1 (configuration not stated)	-55.2*	.	.	.	1.2	.
Cc1cccc(N2CCN(CCNC(=O)C3COc4ccccc4C3)CC2)c1C (configuration not stated)	.	-4.2	-51.2*	18.0	26.7	.
O=[N+]([O-])c1cc(C(F)(F)F)ccc1Sc1ccccn1	?	-7.8	12.6	-0.7	-14.8	-5.2%
CC(NC(=O)CCSCCC(=O)NC(C)c1ccccc1)c1ccccc1 (configuration not stated)	0.9	-2.0	-45.1*	0.6	3.5	0.8%
CCCNC(=O)c1cc(C2CCCN(C(=O)C3CC3)C2)on1 (configuration not stated)	15.0	.	.	.	9.0	.
CC(C)(C)c1ccc(C(=O)N2CCN(S(=O)(=O)c3ccc(Br)s3)CC2)cc1	45.8	-11.4	-31.6*	6.2	0.1	1.0%
O=C(O)c1cc(-c2ccc(Cl)s2)nc2ccccc12	-29.0	-0.6	7.4	2.1	-10.4	-0.6%
CCCOc1ccccc1C(=O)Nc1ccc(S(=O)(=O)N2CCN(C)CC2)cc1	-6.9	-12.2	-49.4*	4.4	1.0	-7.4%
COc1ccccc1CNc1nc(NCCN2CCNC2=O)c2sccc2n1	6.4	.	.	.	-1.4	.
CC(C)c1ccc(/C=C/C(=O)Nc2nc3ccc([N+](=O)[O-])cc3s2)cc1	9.5	-3.9	5.6	-0.9	0.1	10.7%
COc1cc(S(=O)(=O)N2CCN(Cc3ccc4c(c3)OCO4)CC2)c(C)cc1C	-6.4	-1.5	-7.9	-0.3	-6.1	?
CCCc1nn(-c2cc(Cl)ccc2OC)c2c1C(=O)CCC2	-10.6	1.8	-46.2*	3.7	-6.7	-1.9%
CC1=C/C(=N\OS(=O)(=O)c2ccccc2)C(C(C)C)=CC1=O	-15.4	-3.9	-16.1	-1.5	-3.8	?
COc1ccc(C(=S)N2CCN(C)CC2)cc1	-73.9*	4.0	-0.6	2.5	2.2	-9.4%
COc1cc(OC)c(NC(=O)C(C)n2nc(-c3ccc(C)cc3)c3c(c2=O)CCCC3)cc1Cl (configuration not stated)	.	-2.0	-3.8	2.5	1.1	.
C[C@H](CO)N1C[C@H](C)[C@@H](CN(C)C(=O)Nc2ccc(C(F)(F)F)cc2)Oc2ccc(NS(=O)(=O)c3cccs3)cc2C1=O	12.0	.	.	.	30.1*	-3.0%
OCCCc1nc2n(n1)C(c1ccccc1)C=C(c1ccc(F)cc1)N2 (configuration not stated)	14.1	-3.7	-16.1	8.8	-9.4	?
O=C(CSc1nc(=O)n(Cc2ccncc2)c2c1CCC2)Nc1ccc(F)cc1F	.	-1.4	.	-1.6	-0.4	?
COc1ccc(S(=O)(=O)NNC(=O)c2ccccc2-n2cccc2)cc1	-3.5	-4.7	-61.1*	1.2	2.6	3.2%
Cc1ccc(CNC(=O)CCSCc2cnn(-c3ccccc3)c2-n2cccc2)cc1	.	-2.6	-34.0*	-2.0	1.3	.
O=C(NCCc1nc2ccccc2n1Cc1ccc(F)cc1)c1ccco1	.	0.5	0.7	-0.5	-0.7	.
CCOc1ccc(C(c2c(O)cc(C)n(Cc3ccco3)c2=O)N2CCN(C)CC2)cc1 (configuration not stated)	.	-2.2	4.1	0.5	-5.1	.
COc1ccc(C(O)c2nc(-c3cc(F)cc(F)c3)cs2)cc1 (configuration not stated)	-11.0	.	.	.	2.2	.
CCCS(=O)(=O)N1CCN(C(=O)COc2ccccc2)CC1	-19.9	-7.5	10.2	-0.6	34.1*	-1.5%
N#C/C(=C\c1ccc(N2CCOCC2)o1)C(=O)NCC1CCCO1 (configuration not stated)	-82.0*	-0.1	-13.3	1.1	-0.9	-2.1%

Assay outcomes from PubChem.
